PubChem BioAssay (NCATS)
Inconclusive results are not listed. Values without a mark were called inactive. Calls of active or inactive are those of the source. Calls come from the whole dose curve; as a rule, active = well fitted cell-killing curve with a large enough effect; inconclusive = small, poorly fitted or top-dose-only effect, or effect the other way; inactive = no such curve, though single readings can be large or run the other way.

Test: Quantitative High-Throughput drug screen in 47 multiple myeloma cell lines against the NCATS MIPE library collection: KMS20_JCRB cell viability assay (AID 1918973); note: nearly all actives have a fitted effect of over 45% in size
Details: CellTiter-Glo ATP, 48 h; series mostly up to 45.8 µM; viability (% of DMSO): at the top concentration
Source text: PI: Beverly A. Mock Ph.D.
Laboratory of Cancer Biology and Genetics,
Center for Cancer Research, National Cancer Institute,
National Institute of Health, Bethesda, Maryland
Drug resistance and disease progression are common in multiple myeloma (MM) patients, underscoring the need for new therapeutic combinations. […] We hypothesized that effective combinations would reduce MYC expression and enhance p16 activity. […] These preclinical data identify potentially useful drug combinations for evaluation in drug-resistant MM and reveal potential mechanisms of combined drug sensitivity.
Described herein is the primary MIPE qHTS used to cherrypick compounds. Validated compounds were then further tested for potential synergistic activiy.
[1] Peat TJ, Gaikwad SM, Dubois W, Gyabaah-Kessie N, Zhang S, Gorjifard S, Phyo Z, Andres M, Hughitt VK, Simpson RM, Miller MA, Girvin AT, Taylor A, Williams D, D'Antonio N, Zhang Y, Rajagopalan A, Flietner E, Wilson K, Zhang X, Shinn P, Klumpp-Thomas C, McKnight C, Itkin Z, Chen L, Kazandijian D, Zhang J, Michalowski AM, Simmons JK, Keats J, Thomas CJ, Mock BA. Drug combinations identified by high-throughput screening promote cell cycle transition and upregulate Smad pathways in myeloma. Cancer Lett. 2023 Aug 1;568:216284. doi: 10.1016/j.canlet.2023.216284. Epub 2023 Jun 24. PMID: 37356470; PMCID: PMC10408729.
SEQUENCE No. (e.g., 1, 2, 3, etc.); […] (e.g., Cells, Incubation, Reagent, etc.); VALUE and DESCRIPTION.
1; Cells; 5 uL; white, solid bottom 1536-well Greiner assay plate.
2; Compounds; 23 nL; Kalypsis pin tool (Wako USA) equipped with a 1536-well pin head to transfer to the assay plates.
3; Incubation; 48 hours; 37C incubation.
4; Reagent;5uL; CellTiter Glo (Promega).
5; Detector; 425V; Luminescence; Viewlux PerkinElmer.
NOTES (numbers refer to Sequence numbers above)
1. The cell-based screening methods employed in this study were like those previously published. Briefly, the corresponding myeloma cell lines were screened in 1,536-well plates with 500 cells, 5-uL per well for inhibition of cell viability (assessed by measuring ATP levels with CellTiterGlo).
2. NCATS MIPE 4.0 library of approved and investigational drugs were added using the Kalypsis pin tool. Wells treated with DMSO only for 100% viability and media only wells for 0% viability were used as controls.
3. The assay plates were covered and incubated for 48 hours in a 37C, 5% CO2 incubator with controlled humidity.
4. After 48 hours, CellTilter-GloTM luminescent substrate mix (Promega) reagent was added to the assay plate and plates we incubated for 5 min at room temperature.
5. Signal was measured as median relative luminescence units on a ViewLux (PerkinElmer) multiplate reader.
[1] Heske CM, Davis MI, Baumgart JT, Wilson K, Gormally MV, Chen L, Zhang X, Ceribelli M, Duveau DY, Guha R, Ferrer M, Arnaldez FI, Ji J, Tran HL, Zhang Y, Mendoza A, Helman LJ, Thomas CJ. Matrix Screen Identifies Synergistic Combination of PARP Inhibitors and Nicotinamide Phosphoribosyltransferase (NAMPT) Inhibitors in Ewing Sarcoma. Clin Cancer Res. 2017 Dec 1;23(23):7301-7311. doi: 10.1158/1078-0432.CCR-17-1121. Epub 2017 Sep 12. PMID: 28899971; PMCID: PMC6636827.
Potency is the fitted concentration of half-maximal effect.

Structure (SMILES)	viability (% of DMSO)	Potency
c1ccc(-c2nn3c(c2-c2ccnc4cc(OCCN5CCOCC5)ccc24)CCC3)nc1	118%	
NC(=O)c1ccc(-c2nc(-c3ccc4c(c3)OCO4)c(-c3ccccn3)[nH]2)cc1	81.3%	
CCCc1nn(C)c2c(=O)[nH]c(-c3cc(S(=O)(=O)N4CCN(C)CC4)ccc3OCC)nc12		18.7 µM (active)
NS(=O)(=O)c1cc2c(cc1Cl)NC=NS2(=O)=O	115%	
CC(C)(C)OC(=O)CN(Cc1ccc(Cl)cc1)Cc1ccc([N+](=O)[O-])s1	72%	
CN[C@@H](C)C(=O)N[C@H]1CCCC[C@H]2CC[C@@H](C(=O)N[C@@H](c3ccccc3)c3cn(CCCCc4ccc(CCCCn5cc([C@@H](NC(=O)[C@@H]6CC[C@@H]7CCCC[C@H](NC(=O)[C@H](C)NC)C(=O)N76)c6ccccc6)nn5)cc4)nn3)N2C1=O		4.18 µM (active)
O=S(=O)(N=Cc1c(O)ccc2ccccc12)c1cccs1		0.833 µM (active)
COc1ccccc1-c1cccc(-c2c(O)c3cc(C#N)c(Cl)cc3[nH]c2=O)c1	110% [at 92.2 µM]	
CC(C)OC(=O)C1=CN(C(=O)c2ccc(F)c(F)c2)CC(C)(C)c2c1[nH]c1ccccc21	97.6%	
CCC(=O)N[C@H]1CC[C@H](C(=O)N(C)c2ccc(-c3nc4ccccc4o3)cc2)C1		7.43 µM (active)
O=C(C=Cc1ccc(/C=C/C(=O)Nc2ccc(C3=NCCN3)cc2)cc1)Nc1ccc(C2=NCCN2)cc1	108%	
Cc1c(CN2CCN(C(=O)C(C)C)CC2)sc2c(N3CCOCC3)nc(-c3cnc(N)nc3)nc12		0.418 µM (active)
Oc1cccc(-c2nc(N3CCOCC3)c3oc4ncccc4c3n2)c1		0.152 µM (active)
Clc1cccc(Cl)c1NC1=NCCN1	105%	
N#Cc1ccc(C(c2ccc(C#N)cc2)n2cncn2)cc1	85.6%	
Cc1ccc(NC(=O)c2cccc(C(C)(C)C#N)c2)cc1Nc1ccc2ncn(C)c(=O)c2c1		2.96 µM (active)
CCOC(=O)C1=C[C@]2(CC)CCCN3CCc4c(n1c1ccccc41)[C@@H]32		5.9 µM (active)
Cn1cc(-c2ccc3nnc(C(F)(F)c4ccc5ncccc5c4)n3n2)cn1	94%	
CCCCNc1cc(C(=O)O)cc(S(N)(=O)=O)c1Oc1ccccc1	128%	
CS(=O)(=O)c1cccc(CNc2nc(Nc3ccc4c(c3)CCC(=O)N4)ncc2C(F)(F)F)c1		14.8 µM (active)

Structure (SMILES)	viability (% of DMSO)	Potency
CC(c1cc2ccccc2s1)N(O)C(N)=O (stereo not given)	123%	
Cn1c(=O)c(F)c(Nc2ccc(I)cc2F)c2c(=O)n(C[C@@H](O)CO)cnc21		0.0118 µM (active)
CC(C)C[C@H](NC(=O)[C@@H](O)[C@H](N)Cc1ccccc1)C(=O)O		11.8 µM (active)
OCCC#Cc1nc(-c2ccc(F)cc2)c(-c2ccncc2)n1CCCc1ccccc1		16.6 µM (active)
COc1ccc(CC2=NN3C([C@@H](CCc4ccccc4)[C@@H](C)O)=NC(C)C3C(=O)N2)cc1OC (stereo not given in full)	137%	
Nc1nc2[nH]cc(CCc3ccc(C(=O)N[C@@H](CCC(=O)O)C(=O)O)cc3)c2c(=O)[nH]1	149%	
CCC(C)N(C)C(=O)c1cc2ccccc2c(-c2ccccc2Cl)n1 (stereo not given)	108%	
CO[C@@H]1[C@H](N(C)C(=O)c2ccccc2)C[C@H]2O[C@]1(C)n1c3ccccc3c3c4c(c5c6ccccc6n2c5c31)C(=O)NC4		1.05 µM (active)
O=c1[nH]cnc2[nH]ncc12	92.4%	
COc1cc2nccc(Oc3ccc(NC(=O)NC4CC4)c(Cl)c3)c2cc1C(N)=O		13.2 µM (active)
Cc1c(CCOc2ccc(C(=O)O)cc2)c2cc(Cl)ccc2n1C(c1ccccc1)c1ccccc1	85.7%	
COc1ccc2nc(S(=O)Cc3ncc(C)c(OC)c3C)[nH]c2c1 (stereo not given)	112%	
Nc1nc2ccc(OC(F)(F)F)cc2s1	108%	
CN(C(=O)c1ccc(F)cc1C(F)(F)F)C1CCN(c2nnc(-c3ccnn3C)c3ccccc23)CC1		10.5 µM (active)
O=C(NOC[C@H](O)CO)c1ccc(F)c(F)c1Nc1ccc(I)cc1F		0.0662 µM (active)
CN1CCN(CCCN2c3ccccc3Sc3ccc(C(F)(F)F)cc32)CC1		16.6 µM (active)
CCOc1cc(C(=O)Nc2ccc(Cl)c(-c3nc4ccccc4[nH]3)c2)cc(OCC)c1OCC		1.48 µM (active)
C1COC(NC(C2CC2)C2CC2)=N1	107%	
Cc1cc2c(C(C)C)c(O)c(O)c(C=O)c2c(O)c1-c1c(C)cc2c(C(C)C)c(O)c(O)c(C=O)c2c1O		11.8 µM (active)
Nc1nc2c(ncn2COCCO)c(=O)[nH]1	94.1%	
